± gives the standard deviation of the averaged measurements.
Tests used:
[1] = tested on: IL-6-GFP PC-9GR; assay: cell viability (CCK-8 OD) relative to DMSO control (fraction of control); higher = more viable cells; conditions: compound concentration: 10 uM; treatment time: 48 h
Procedure, shortened: (§1)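 A purchased 510-compound library was screened at a final 10 μM for 48 h against PC-9 and PC-9GR lung cancer cells overexpressing IL-6-GFP via a lentiviral construct, seeded at 3000 cells/well in 96-well plates. GFP imaging was done on a parallel plate set. For viability, CCK-8 absorbance was recorded and each well's optical density was divided by that of the vehicle control well. There were two independent replicates.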

[2] = tested on: IL-6-GFP PC-9; assay: as above; conditions: compound concentration: 10 uM; treatment time: 48 h
Procedure, shortened: as §1

Row | SMILES | cell viability [1] | cell viability [2]
1 | Cn1cc(C2=C(c3cn(C4CCN(Cc5ccccn5)CC4)c4ccccc34)C(=O)NC2=O)c2ccccc21 | 1.09 ± 0.062 | 1.09 ± 0.16
2 | O=C(O)C1C2CCC(O2)C1C(=O)[O][Na] (centres undefined) [Sodium Demethylcantharidate] | 1.12 ± 0.29 | 1.31 ± 0.083
3 | Cl.Cn1c(CCCC(=O)O)nc2cc(N(CCCl)CCCl)ccc21 [Bendamustine HCl] | 1.26 ± 0.066 | 1.2 ± 0.11
4 | COC1=CC2C3Cc4ccc(OC)c(O)c4C2(CCN3C)CC1=O (centres undefined) [Sinomenine] | 1.31 ± 0.18 | 1.19 ± 0.097
5 | O=C(O)CCCc1ccc(N(CCCl)CCCl)cc1 [Chloroambucil] | 0.937 ± 0.15 | 0.97 ± 0.18
6 | O=P1(NCCCl)OCCCN1CCCl (centres undefined) [Ifosfamide] | 1.15 ± 0.092 | 0.8 ± 0.02
7 | CC12CCC3c4ccc(OC(=O)N(CCCl)CCCl)cc4CCC3C1CCC2OP(=O)([O-])[O-].[Na+].[Na+] (centres undefined) [Estramustine phosphate sodium] | 0.645 ± 0.29 | 1.01 ± 0.25
8 | CC1CCC2N(C1)CC1C3CC4C(CC(O)C5CC(O)CCC54C)C3CCC1C2(C)O (centres undefined) [Peimine] | 1.12 ± 0.26 | 1.211 ± 0.0049
9 | CCC1(O)C(=O)OCc2c1cc1n(c2=O)Cc2c-1nc1ccccc1c2CCNC(C)C.Cl (centres undefined) [Belotecan (CKD-602) hydrochloride] | 0.322 ± 0.15 | 0.349 ± 0.055
10 | Cc1c(N)nc(C(CC(N)=O)NCC(N)C(N)=O)nc1C(=O)NC(C(=O)NC(C)C(O)C(C)C(=O)NC(C(=O)NCCc1nc(-c2nc(C(=O)NCCC[S+](C)C)cs2)cs1)C(C)O)C(OC1OC(CO)C(O)C(O)C1OC1OC(CO)C(O)C(OC(N)=O)C1O)c1c[nH]cn1.O=S(=O)([O-])O (centres undefined) [Bleomycin sulfate] | 0.653 ± 0.13 | 0.473 ± 0.051
11 | O.O=P1(N(CCCl)CCCl)NCCCO1 (centres undefined) [Cyclophosphamide Monohydrate] | 1.16 ± 0.065 | 1.2 ± 0.029
12 | CC(C)(C)NCC(O)c1ccccc1Cl.Cl (centres undefined) [Tulobuterol hydrochloride] | 1.07 ± 0.17 | 1.08 ± 0.15
13 | CC(C)C12OC1C1OC13C1(C)CCC4=C(COC4=O)C1CC1OC13C2O (centres undefined) [Triptolide (PG490)] | 0.466 ± 0.21 | 0.447 ± 0.12
14 | NC(Cc1ccc(N(CCCl)CCCl)cc1)C(=O)O (centres undefined) [Melphalan] | 0.78 ± 0.037 | 0.891 ± 0.076
15 | COc1cc(C2c3cc4c(cc3C(O)C3COC(=O)C23)OCO4)cc(OC)c1OC (centres undefined) [Picropodophyllin (PPP)] | 0.668 ± 0.27 | 0.603 ± 0.07
16 | O=c1c2ccccc2[se]n1-c1ccccc1 [Ebselen] | 0.788 ± 0.063 | 1.36 ± 0.22

Row | SMILES | cell viability [1] | cell viability [2]
17 | CC(C)[N+](C)(CCC(C(N)=O)(c1ccccc1)c1ccccc1)C(C)C.[I-] [Isopropamide Iodide] | 0.876 ± 0.069 | 0.841 ± 0.16
18 | O=C(O)c1nn(Cc2ccc(Cl)cc2Cl)c2ccccc12 [Lonidamine] | 1.29 ± 0.1 | 1.19 ± 0.13
19 | COc1cc2c(cc1O)CC1c3c(cc(O)c(OC)c3-2)CCN1C (centres undefined) [Boldine] | 0.922 ± 0.2 | 1.05 ± 0.11
20 | CCC1(O)C(=O)OCc2c1cc1n(c2=O)Cc2cc3ccccc3nc2-1 (centres undefined) [Camptothecin] | 0.807 ± 0.36 | 0.364 ± 0.036
21 | Cn1c(CCCC(=O)O)nc2cc(N(CCCl)CCCl)ccc21 [Bendamustine] | 1.02 ± 0.09 | 1.02 ± 0.18
22 | CCC1=CC2CN3CCc4c([nH]c5ccccc45)C(C(=O)OC)(C2)C13 (centres undefined) [Catharanthine] | 1.02 ± 0.093 | 1.1 ± 0.1
23 | CC1CC(=O)CC2CCC3C4CCC(O)C4(C)CCC3C12C (centres undefined) [Mesterolone] | 1.26 ± 0.32 | 1.21 ± 0.12
24 | COC1=CC2C3Cc4ccc(OC)c(O)c4C2(CCN3C)CC1=O.Cl (centres undefined) [Sinomenine hydrochloride] | 1.33 ± 0.43 | 1.28 ± 0.086
25 | COc1cc2c(c(OC)c1OC)-c1ccc(OC)c(=O)cc1C(NC(C)=O)CC2 (centres undefined) [Colchicine] | 0.584 ± 0.1 | 0.686 ± 0.078
26 | CC(C)C12OC1C1OC13C1(C)CCC4=C(COC4=O)C1CC1OC13C2=O (centres undefined) [Triptonide] | 0.403 ± 0.18 | 0.467 ± 0.063
27 | c1ccc2c(c1)Sc1ccccc1N2CC1CN2CCC1CC2 (centres undefined) [Mequitazine] | 0.705 ± 0.19 | 1.01 ± 0.021
28 | CC12CCC3C(CCC4=C(O)C(=O)CCC43C)C1CCC2=O (centres undefined) [Formestane] | 1.4 ± 0.13 | 0.466 ± 0.055
29 | Cc1cccc(C(C)c2c[nH]cn2)c1C.Cl (centres undefined) [Medetomidine HCl] | 1.25 ± 0.37 | 1.09 ± 0.011
30 | C=CCN1CC(C(=O)N(CCCN(C)C)C(=O)NCC)CC2c3cccc4[nH]cc(c34)CC21 (centres undefined) [Cabergoline] | 0.968 ± 0.23 | 1.05 ± 0.21
31 | COC(=O)CC(O)(CCC(C)(C)O)C(=O)OC1C(OC)=CC23CCCN2CCc2cc4c(cc2C13)OCO4 (centres undefined) [Harringtonine] | 0.245 ± 0.14 | 0.323 ± 0.058
32 | CN(C)NC(=O)CCC(=O)O [Daminozide] | 1.09 ± 0.18 | 1.28 ± 0.05
